For 6 compounds, growth results are on record in PubChem BioAssay (NCI).

This is part of a sample that, as a whole, favours compounds with a hit. Of some 83,000 tested, about 20% had one in any assay.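 Cell lines were cultured in 96-well plates, exposed to a single compound concentration, and assessed for percent growth 48 hours later.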 A number with no mark means an inactive call. Activity calls are given as the source filed them. The calls were made as follows: active = growth percent below 10; inactive = the rest.

Holding throughout (assay): NCI-60 one-dose screen, 48 h (100 = growth as untreated, 0 = no growth, -100 = all killed)
Common to all, as to conditions: 10 µM unless noted

For assay [1], the system named is NCI-H23 lung.
Assay [2] deals with NCI-H226 lung.
Assay [3] deals with NCI-H322M lung.
Assay [4] has as its system HOP-62 NSCLC.
The subject of assay [5] is NCI-H460 lung.
Assay [6] concerns HOP-92 NSCLC.
Assay [7] deals with NCI-H522 lung.
The test system of assay [8] is A549/ATCC NSCLC.
The test system of assay [9] is 786-0 renal.
In assay [10] the test system is COLO 205 colon.
The subject of assay [11] is DU-145 prostate.
In assay [12] the test system is MALME-3M melanoma.
The test system of assay [13] is MDA-MB-231 breast.
Assay [14] has as its system RXF 393 renal.
Assay [15] concerns SF-268 CNS.
In assay [16] the test system is SF-295 CNS.
Assay [17] concerns SF-539 CNS.
Assay [18] concerns UACC-257 melanoma.
Assay [19] concerns M14 melanoma.
The subject of assay [20] is K-562 leukemia.

Take `COP(=S)(N1CC1)N1CC1`: the growth in assay [1] was 101%; in [2], 98.6%; in assay [3] it was 100%; in assay [4], 94.1%; in [5], 107%; in assay [6] it was 98.6%. Moreover, the growth in assay [7] was 103%; in [8], 133%; in [9] it was 105%; in assay [10], 106%; in assay [11], 123%; in [12], 105%. Also, the growth in assay [13] was 93%; in [14], 114%; in [15] it was 112%; in assay [16], 104%; in [17], 94.3%; in assay [18], 147%. Further, in assay [19], the growth was 99.5%.
For `O=c1[nH]c2ccc([N+](=O)[O-])cc2c(=O)o1`, the growth is 101% in [1]; 108% in assay [2]; 97.6% in assay [3]; 103% in [4]; 103% in assay [5]; 79.5% in assay [6]. For the same compound, the growth in assay [7] is 100%; in [8], 107%; in assay [9], 112%; in assay [10], 109%; in assay [11], 117%; in [12] it was 106%. Moreover, the growth in assay [13] was 107%; in assay [14], 101%; in assay [16], 105%; in [17], 102%; in [18] it was 104%; in [19], 108%.
For the compound `O=C1C=C2C(=CCOC2O)O1` (stereo not given), the growth in [1] was 60.4%; in [2], 34.4%; in [3] it was 101%; in assay [4], 59.6%; in assay [5], 71.1%; in assay [6], -22.2% (active). Further, the growth is -79.9% (active) in [7]; 71.6% in assay [8]; 47.1% in assay [9]; -87.3% (active) in assay [10]; 9.48% (active) in assay [11]; -28.5% (active) in [12]. The growth is 66% in assay [13]; -74.8% (active) in assay [14]; 3.53% (active) in [15]; 89% in assay [16]; -33.6% (active) in [17]; -22.1% (active) in [18]. In addition, the growth in [19] was -18.9% (active).
Turning to `COc1cc([N+](=O)[O-])c2nc(C)ccc2c1[N+](=O)[O-]`, the growth is 105% in assay [1]; 104% in assay [2]; 139% in [3]; 132% in assay [4]; 115% in assay [5]; 96.3% in assay [6]. The growth in assay [7] is 87.2%; in [8], 107%; in assay [9], 105%; in assay [10], 77.6%; in assay [11] it was 84.9%; in assay [12] it was 88%. In addition, the growth was 94.4% in assay [13]; 88.2% in assay [14]; 98% in assay [15]; 132% in assay [16]; 118% in assay [17]; 101% in assay [18].
In the case of `Nc1ccc(OCCNS(=O)(=O)c2cccc(S(=O)(=O)F)c2)c(Cl)c1`, the growth is 95.5% in assay [1]; 96.5% in assay [2]; 87.5% in [3]; 90% in [4]; 102% in assay [5]; 87.5% in assay [6]. The growth in [7] was 74.6%; in assay [8], 84.8%; in assay [9], 88.8%; in assay [10], 110%; in assay [20] it was 95.1%; in [12] it was 86.2%. The growth in assay [13] was 100%; in assay [15], 102%; in assay [16], 89.2%; in assay [17], 93.5%; in [18], 75.4%; in [19] it was 97.3%.
On to `CCc1ccccc1[C@@H]1C[C@]2(C)CCO[C@@H]2OO1`, for which the growth was 104% in assay [1]; 102% in assay [2]; 105% in [3]; 98.2% in [4]; 107% in [5]; 92.7% in assay [6]. Besides, the growth in assay [7] was 104%; in assay [8], 96.8%; in assay [9] it was 101%; in assay [10], 118%; in assay [11], 105%; in [12], 110%. The growth in assay [13] is 103%; in [14], 112%; in assay [15] it was 98.3%; in [16], 101%; in [17], 111%; in assay [18], 96.7%.
